According to PubChem BioAssay (NCI):
About 83,000 compounds went through this panel and 20% of them were active in at least one assay; those are over-represented in the sample as a whole.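 Single-dose data. Exposure time 48 hours. Values below 10 considered active.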 Unmarked numbers belong to inactive results. Calls of active or inactive are those of the source.

Assays:
Experiment in all cases: NCI-60 one-dose screen, 48 h (100 = growth as untreated, 0 = no growth, -100 = all killed)
Conditions in all cases: 10 µM unless noted
[1] = test system: T-47D breast
[2] = test system: BT-549 breast
[3] = test system: MDA-MB-435 melanoma
[4] = test system: SW-620 colon
[5] = test system: MCF7 breast
[6] = test system: HCT-116 colon
[7] = test system: HCC-2998 colon
[8] = test system: KM12 colon

| Compound | growth [1] | growth [2] | growth [3] | growth [4] | growth [5] | growth [6] | growth [7] | growth [8] |
| --- | --- | --- | --- | --- | --- | --- | --- | --- |
| CC(=O)OC(C)COc1ccc(-c2ccccc2)cc1 (stereo not drawn) | 88.6% | 98.6% | 98.6% | 100% | 103% | 81.2% | 104% | 98.8% |
| Cn1c(=O)c2c(nc(N3CCCC3)n2C)n(C)c1=O | 90.5% | 97% | 107% | 106% | 99.1% | 93.3% | 108% | 101% |
| Cc1cc(N2CCCCC2)nc(N(CCCNc2ccnc3cc(Cl)ccc23)Cc2ccco2)n1 | 26.9% | 27.3% | -9.54% (active) | 9.49% (active) | 11.7% | 0.453% (active) | 54.7% | 28.9% |
| CC(C)(C)c1ccc(OP(=S)(N/N=C/c2ccccc2O)Oc2ccc(C(C)(C)C)cc2)cc1 | 70.2% | 89.5% | 72% | 77.7% | 53.8% | 42.9% | 86.2% | 67.2% |
| COc1ccc(C2c3ccccc3NC(=O)N2C2CCN(C)CC2)c(OC)c1 (stereo not drawn) | 100% | 107% | 72% | 101% | 78.1% | 107% | 105% | 99.6% |
| C=C1C(=O)O[C@H]2[C@H]1CC/C(COC(=O)NCc1cc3ccccc3[nH]1)=C\CC[C@@]1(C)O[C@@H]21 | -43.1% (active) | -24.2% (active) | 2.87% (active) | -37.8% (active) | 0.667% (active) | -81.9% (active) | 98.3% | 81% |
| O=S(=O)(NCCNc1cc(-c2cn(-c3ccccc3)nc2-c2cccc(O)c2)ccn1)c1ccc(Br)cc1 | 10.5% | 45.6% | 22.4% | 32.4% | 13% | 24% | -61.8% (active) | 17.3% |
| CCOc1ccc(NC(=O)c2ccoc2COc2ccccc2)cc1 | 108% | 109% | 103% | 104% | 95.9% | 93.6% | 109% | 98.8% |
| COc1cc(-c2cc(-c3nc4cc(Cl)c(Cl)cc4[nH]3)[nH]n2)cc(OC)c1OC | -10.8% (active) | 35.3% | 66.1% | 82.7% | 47.6% | 52.6% | 92.3% | 51.5% |
| CC(=O)c1c(C)[nH]c(-c2nc3ccc(N4CCN(C)CC4)cc3[nH]2)c1-c1ccc(N(C)C)cc1 | 23.8% | 51.6% | 27.1% | 56.8% | 8.22% (active) | 23.2% | 30.3% | 37.2% |
| O=C1CCN2C(=O)Nc3ccccc3C2C1 (stereo not drawn) | 100% | 109% | 97.5% | 99.8% | 95.3% | 98.6% | 100% | 106% |
| NC(=O)NCC1CCCCC1 | 97.7% | 104% | 102% | 108% | 90.6% | 106% | 95.5% | 102% |
| C=C(C)[C@@H]1CC[C@]2(C=NCCCNCCCCNCCCN)CC[C@]3(C)[C@H](CC[C@@H]4[C@@]5(C)CCCNC(C)(C)[C@@H]5CC[C@]43C)[C@@H]12 | 90.8% | 98.2% | 94.8% | 88.4% | 89.4% | 77.7% | 100% | 98.2% |
| CC(C)=CCC[C@](C)(O)[C@H]1CC[C@]2(C)[C@@H]1CC[C@@H]1[C@@]3(C)C/C(=C/c4cccc([N+](=O)[O-])c4)C(=O)C(C)(C)[C@@H]3CC[C@]12C | 60.2% | 97.1% | 94.2% | 72.6% | 72.8% | 51.5% | 85.7% | 86% |
| O=c1[nH]c2c3ccncc3cc(-c3cccc(Cl)c3)c2c2cnccc12 | 60.5% | 22% | 64.9% | 58.3% | 22.7% | -31.5% (active) | 61.5% | 34.7% |
| COc1ccc(NC(=S)N/N=C/c2ccccc2SSCCC(=O)OC[C@H]2O[C@H](O)[C@H](O)[C@@H](O)[C@@H]2O)cc1 | 66% | 68.9% | 52.8% | 93.5% | 44.7% | 72.9% | 94.2% | 63.3% |

| Compound | growth [1] | growth [2] | growth [3] | growth [4] | growth [5] | growth [6] | growth [7] | growth [8] |
| --- | --- | --- | --- | --- | --- | --- | --- | --- |
| Cc1c(C)c2c(c(C)c1NC(=O)CCCCCCC(=O)O)CCC(C)(CCCC(C)CCCC(C)CCCC(C)C)O2 (stereo not drawn) | 89.7% | 60.3% | 95% | 80.4% | 43.5% | 22.7% | 98.2% | 30.7% |
| CC1(C)[C@@H](O)CC[C@]2(C)[C@H]3CC[C@@H]4[C@H]5[C@H](C(=O)/C=C/c6ccc(C(F)(F)F)cc6)CC[C@]5(CO)CC[C@@]4(C)[C@]3(C)CC[C@@H]12 | 34.1% | 60% | 42.5% | 44.5% | 32.3% | 15.3% | 77.2% | 68.7% |
| CCOC(=O)c1ccc2c(c1)[n+](=O)c(C(=O)C1CCCS1)c(C(F)(F)F)n2[O-] (stereo not drawn) | -70.5% (active) | -93.4% (active) | -80.5% (active) | -82.4% (active) | -68.1% (active) | -96.2% (active) | -89% (active) | -90.4% (active) |
| N#C/C(=C\c1ccc(-c2ccc(F)cc2)o1)c1nc(-c2ccco2)cs1 | -26.3% (active) | 106% | 102% | 96.5% | 11.7% | 101% | 51% | 60.6% |
| Clc1cc(Cl)cc(Nc2ccc3c(OCCCN4CCOCC4)cccc3n2)c1 | 60.4% | 72.7% | 57.4% | -41.9% (active) | 21.6% | 27.5% | 36.7% | -51.2% (active) |
| COc1cc2nc(Cl)nc(Nc3cccc(C(=O)/C=C/c4ccc(Cl)cc4)c3)c2cc1OC | 71.1% | 67% | 69.9% | -5.87% (active) | 19.7% | -0.905% (active) | 93.4% | 40.5% |
| CC[C@H](CC[C@@H](C)[C@H]1CC[C@H]2[C@@H]3/C(=C/c4cccnc4)C(=O)C4=CC(=O)CC[C@]4(C)[C@H]3CC[C@]12C)C(C)C | 47.7% | 91.3% | 99.7% | 93.7% | 51% | 61.9% | 98.8% | 97.1% |
| COc1cc(/C=N/NC(=S)NNC(=S)NC2CCCCC2)cc(OC)c1OC | 69.9% | 105% | 98.8% | 104% | 92.4% | 104% | 112% | 95.1% |
| Nc1ccc(Cl)cn1 | 86.7% | 104% | 106% | 102% | 94.7% | 95.4% | 113% | 100% |
| Cc1ccc2oc(=O)cc(-c3sc(N4CCCCC4)nc3-c3ccccc3)c2c1 | 76.8% | 91.2% | 103% | 96.5% | 70.5% | 89% | 99.3% | 94.8% |
| Cc1cc2nc3c4cc(O)ccc4n(CCN(C)C)c3nc2cc1C | 4.84% (active) | 15.8% | 3.8% (active) | 3.53% (active) | -10.1% (active) | -0.74% (active) | -22.5% (active) | 10.2% |
| CN1CCN(c2nc(-c3csc(-c4cccs4)n3)cc3ccccc23)CC1 | 52.1% | 70.4% | 12.2% | 9.06% (active) | 40.8% | 46.7% | -38.2% (active) | 5.42% (active) |
| COc1cc2nc(Cl)nc(Nc3cccc(C(=O)/C=C/c4ccccc4)c3)c2cc1OC | 68.8% | 62.9% | 36.5% | -11.9% (active) | 12.3% | -52.1% (active) | 57.4% | 9.13% (active) |
| CC(=O)N1N=C(c2ccc(C)cc2)CC1c1ccc(Oc2ccc(Br)cc2)cc1 (stereo not drawn) | 60.6% | 89.3% | 97.6% | 86.7% | 81.8% | 87.3% | 96.9% | 85.5% |
| Cc1cccc2c1NC(=O)[C@@]21[C@H](C(=O)c2ccccc2)[C@]2(C(=O)Nc3ccccc32)[C@H]2CCCN21 | 32.6% [100 µM] | 10.4% [100 µM] | 61.8% [100 µM] | 11.7% [100 µM] | -4.76% [100 µM] (active) | -36.1% [100 µM] (active) | 19.7% [100 µM] | 40.3% [100 µM] |
